{"source": "PubChem BioAssay AID540332", "about": "(The Scripps Research Institute Molecular Screening Center, 2011)", "system": "Phorbol Ester", "experiment": "selectivity profile across receptors and CYP450s – biochemical, Ricerca HitProfilingScreen, CYP450, set 2, selectivity assay for S1P4 agonist project, profiling panel (AID 540332)", "conditions": "at 30 µM; active compounds read high", "note": "Values without a mark were called inactive. No rule for the calls is given here."}
{"smiles": "COCCN=C1S/C(=C\\c2cc(C)n(-c3ccc(F)cc3F)c2C)C(=O)N1C", "values": [{"measurement": "inhibition", "value": 2, "unit": "%"}]}
